How the values were obtained:
[1] = target: T1, Aspartate--tRNA(Asp/Asn) ligase (Mycobacterium tuberculosis (strain ATCC 25618 / H37Rv)) (UniProt P9WFW3); experiment: Assay for Asp RNA synthetase-1 from Mycobacterium tuberculosis; type: functional; set-up: scale not given: direction of the effect not stated beside the values; settings: 30 µM; also: in the data most compounds retested in dose-response had high values
T1 sequence (whole entry): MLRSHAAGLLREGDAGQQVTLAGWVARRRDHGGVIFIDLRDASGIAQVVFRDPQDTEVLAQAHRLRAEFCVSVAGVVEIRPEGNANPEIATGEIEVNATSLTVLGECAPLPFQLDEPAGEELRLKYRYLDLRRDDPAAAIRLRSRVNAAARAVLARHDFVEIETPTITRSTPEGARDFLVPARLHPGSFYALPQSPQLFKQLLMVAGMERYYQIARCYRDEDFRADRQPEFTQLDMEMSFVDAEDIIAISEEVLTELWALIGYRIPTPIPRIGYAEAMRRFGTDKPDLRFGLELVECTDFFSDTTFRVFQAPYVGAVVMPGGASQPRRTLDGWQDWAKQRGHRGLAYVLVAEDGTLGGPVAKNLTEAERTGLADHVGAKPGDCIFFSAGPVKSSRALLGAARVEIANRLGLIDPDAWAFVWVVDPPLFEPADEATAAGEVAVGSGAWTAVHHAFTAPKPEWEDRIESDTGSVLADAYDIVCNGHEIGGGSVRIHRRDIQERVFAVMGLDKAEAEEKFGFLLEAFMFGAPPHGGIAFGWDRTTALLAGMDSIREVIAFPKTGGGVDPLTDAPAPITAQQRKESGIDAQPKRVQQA

[2] = target: Shiga toxin 2 (Escherichia coli O157:H7) (UniProt P09385+P09386); experiment: E. coli 0.157:H7 Shiga Toxin SOP - stx2 screening assay; type: functional; set-up: scale not given: direction of the effect not stated beside the values; settings: 30 µM

CCCn1nccc1C(=O)N1CCCN(CCCc2ccccc2)CC1
Percent Effect [1]: -3.6% | Percent Effect [2]: -14.4%

Cc1nc(C(C)(C)NC(=O)Nc2ccccc2)no1
Percent Effect [1]: 0.805% | Percent Effect [2]: -0.789%

CCN1C(=O)C(C)(C)c2cc(NC(=O)c3ccco3)ccc21
Percent Effect [1]: 10.8% | Percent Effect [2]: -25.1%

COc1c(CNC2CCCc3ccccc32)c(C(C)C)nn1C (centres undefined)
Percent Effect [1]: -0.233% | Percent Effect [2]: -10.1%

Cn1cc(-c2nc(CN3CCc4c(ncn4C4CC4)C3)cs2)cn1
Percent Effect [1]: -0.0232% | Percent Effect [2]: -83.4%

Cc1cncc(C(=O)N2CCC(Cn3cc(-c4ccsc4)nn3)CC2)c1
Percent Effect [1]: -0.792% | Percent Effect [2]: -26.5%

CCCc1noc(CN2CCCC2c2ccsc2)n1 (centres undefined)
Percent Effect [1]: -3.91% | Percent Effect [2]: 0.761%

CC(NC(=O)NCc1cccnc1N1CCCCC1)c1nccs1 (centres undefined)
Percent Effect [1]: -6.16% | Percent Effect [2]: -7.44%

Cc1ccc(C2CCCCCN2Cc2cn(C)nc2C)s1 (centres undefined)
Percent Effect [1]: -2.17% | Percent Effect [2]: -71.3%

CC(C)(CNC(=O)OC(C)(C)C)NC(=O)C1CC(=O)N(C2CC2)C1 (centres undefined)
Percent Effect [1]: 3.37% | Percent Effect [2]: -23.3%

Cn1cc(C(=O)NCC2CCN(C(=O)NCC(F)(F)F)CC2)cn1
Percent Effect [1]: 2.43% | Percent Effect [2]: -39.4%

CCn1nc(C)c2nc(C(C)C)nc(NCCOC)c21
Percent Effect [1]: -2.09% | Percent Effect [2]: -4.71%

CN(Cc1nnc(C2CC2)n1C)C1CCN(Cc2ccccc2F)C1 (centres undefined)
Percent Effect [1]: -3.49% | Percent Effect [2]: -40.3%

Cc1ccc(N2CCCN(C(=O)c3cc(Cl)c[nH]3)CC2)nn1
Percent Effect [1]: -1.03% | Percent Effect [2]: -26.5%

CN(C)C(=O)CCCNC(=O)C(c1cccc(F)c1)N(C)C (centres undefined)
Percent Effect [1]: -1.57% | Percent Effect [2]: -24.8%

Cc1nnc(CCNC2CCN(c3ncnc4c(C)csc34)CC2)s1
Percent Effect [1]: 0.208% | Percent Effect [2]: -65.7%

CC(C)c1noc(CCCC(=O)NC2CCS(=O)(=O)C2)n1 (centres undefined)
Percent Effect [1]: 0.955% | Percent Effect [2]: -17.4%

NC(=O)CC1CCN(C(=O)CCOc2ccc(Cl)cc2)CC1
Percent Effect [1]: -1.03% | Percent Effect [2]: 32.7%

CN1CC(=O)N(c2cnn(C)c2)CC12CCN(Cc1ccccc1)C2 (centres undefined)
Percent Effect [1]: -0.707% | Percent Effect [2]: -5.72%

O=C(CN1CCOC(Cn2cccn2)C1)NCc1cccs1 (centres undefined)
Percent Effect [1]: -1.46% | Percent Effect [2]: -9.71%

CN(C)C(=O)N1C[C@H]2CN(Cc3cccc(F)c3)C(=O)[C@H]2C1
Percent Effect [1]: -2.95% | Percent Effect [2]: -2.65%

O=C(Cc1cccc(Cl)c1)N[C@@H]1CCNC[C@H]1O
Percent Effect [1]: -3.06% | Percent Effect [2]: 49.4%

Cn1ccnc1CN1CCC2(COCCN(Cc3ccsc3)C2)C1 (centres undefined)
Percent Effect [1]: -5.11% | Percent Effect [2]: -19.8%

CN(C)C(=O)c1ccc(CNC(=O)NCCN(C)C2CCCC2)cc1
Percent Effect [1]: 1.57% | Percent Effect [2]: 14.3%

CN(Cc1ccsc1)C(=O)Nc1ccc(S(C)(=O)=O)nc1
Percent Effect [1]: -0.6% | Percent Effect [2]: -35.6%

Cc1noc(NC(=O)c2ccc(OC(F)(F)F)cc2)n1
Percent Effect [1]: 3.01% | Percent Effect [2]: 62.3%

O=C(c1cccs1)N1CCC(Cn2nc(-c3ccco3)ccc2=O)CC1
Percent Effect [1]: -3.23% | Percent Effect [2]: 5.24%

CCOc1ccc(CNCCCn2ccnc2)cc1Br
Percent Effect [1]: -5.78% | Percent Effect [2]: -77.4%

COc1ccc(CN(C)[C@@H]2CN(C(=O)c3cccs3)C[C@H]2O)cc1
Percent Effect [1]: -4.54% | Percent Effect [2]: 12%

CC(=O)N1CCc2c(nc(-c3ccncc3)nc2N(C)CC(O)CO)C1 (centres undefined)
Percent Effect [1]: -1.07% | Percent Effect [2]: 5.83%

CCn1cnnc1C1CCN(C(=O)c2ccc3cc[nH]c3c2)CC1
Percent Effect [1]: -3% | Percent Effect [2]: -9.96%

Cc1cc(C)n(C2CCCN(C(=O)c3ccc(NC4CC4)nc3)C2)n1 (centres undefined)
Percent Effect [1]: -1.9% | Percent Effect [2]: 27%

Cn1cnnc1C1CCN(c2cncc(-n3cccn3)n2)CC1
Percent Effect [1]: 0.324% | Percent Effect [2]: -33.6%

O=C1CC(c2cccs2)c2snc(C(=O)O)c2N1 (centres undefined)
Percent Effect [1]: -3.23% | Percent Effect [2]: -4.3%

CN(CC1CN(Cc2cn3ccsc3n2)CCO1)c1cccnn1 (centres undefined)
Percent Effect [1]: -3.78% | Percent Effect [2]: -9.36%

CC(=O)Nc1nc(CN2CCCCC2Cn2cccn2)cs1 (centres undefined)
Percent Effect [1]: 8.39% | Percent Effect [2]: -4.08%

Cc1csc2nc3n(c(=O)c12)CCN(C(=O)c1ccncc1)CC3
Percent Effect [1]: -3.92% | Percent Effect [2]: 3.14%

Cc1ccccc1CC(=O)N(C)C1CCCC1
Percent Effect [1]: -6.33% | Percent Effect [2]: -21%

CN(c1ccncn1)C1CC2(CCN(C(=O)CCc3cccs3)C2)C1 (centres undefined)
Percent Effect [1]: -1.32% | Percent Effect [2]: -23.3%

Cc1csc(N2CCCN(C(=O)c3cnns3)CC2)n1
Percent Effect [1]: 1.66% | Percent Effect [2]: -7.36%

O=C(C1CCCc2[nH]ncc21)N1CCCCCC1 (centres undefined)
Percent Effect [1]: -0.324% | Percent Effect [2]: 1.51%

FC(F)(F)COCCN1CCN(c2ccc3nncn3n2)CC1
Percent Effect [1]: 0.546% | Percent Effect [2]: -42.1%

Cn1ccnc1-c1ccccc1C(=O)N1CCc2c(nc(N)[nH]c2=O)C1
Percent Effect [1]: 2.08% | Percent Effect [2]: -35.7%

Cc1ccc(C(=O)N2CCC3(CCN(C(=O)c4cccnc4)C3)CC2)o1
Percent Effect [1]: 5.85% | Percent Effect [2]: -10.6%

N#CC1(C(=O)N2CCN(c3nccs3)CC2)CCCCC1
Percent Effect [1]: -2.57% | Percent Effect [2]: 33.3%

Nc1nc(CN2CCCC(Cn3cncn3)C2)nc2ccccc12 (centres undefined)
Percent Effect [1]: 0.466% | Percent Effect [2]: -13.2%

CN(Cc1ccco1)[C@@H]1CN(Cc2ccco2)[C@@H]2CCCO[C@H]12
Percent Effect [1]: -1.66% | Percent Effect [2]: 0.222%

Reference: ChEMBL document CHEMBL3988442, “University of Dundee, Small-Polar-MMV Screening Library” (2021)
